Experimental data: PubChem BioAssay (NCATS)
Unmarked numbers belong to inactive results. Inconclusive results are not listed. Calls of active or inactive are those of the source. Unless noted, the call rests on the fitted dose curve; in most records, active means well fitted curve in either direction with a large enough effect (not every such curve was filed as active); inconclusive means small, poorly fitted or top-dose-only effect, or another doubt; inactive means flat fitted curve, though single readings scatter.

Legend:
[1] = AP1 Signaling Pathway (AID 357); settings: ME-180 AP-1-bla reporter, EGF-induced, beta-lactamase ratio, 5 h; at 17.2 µM (top of the series) unless noted;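 further: ME-180 reporter cells stimulated with EGF at its EC50 level; on the % scale 0 is the no-effect control and ±100 the full control effect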
Outline: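 A ratiometric CCF4 readout (405 nm excitation; 460 and 530 nm emission) quantified AP-1-driven beta-lactamase in ME-180 cells after 5 h with compound and EC50 EGF; AC50 values were derived for activators and inhibitors.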

[2] = molecular target: Glucocorticoid receptor (Homo sapiens) (UniProt P04150); assay: GR-GFP Redistribution (AID 450;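 active means compounds whose dose series gives a full or clear partial fitted curve of increased nuclear translocation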; further: potency means the concentration at half of the fitted maximal effect)
Sequence of Glucocorticoid receptor (Homo sapiens) (P04150 whole entry, looked up, the tested form may be a part): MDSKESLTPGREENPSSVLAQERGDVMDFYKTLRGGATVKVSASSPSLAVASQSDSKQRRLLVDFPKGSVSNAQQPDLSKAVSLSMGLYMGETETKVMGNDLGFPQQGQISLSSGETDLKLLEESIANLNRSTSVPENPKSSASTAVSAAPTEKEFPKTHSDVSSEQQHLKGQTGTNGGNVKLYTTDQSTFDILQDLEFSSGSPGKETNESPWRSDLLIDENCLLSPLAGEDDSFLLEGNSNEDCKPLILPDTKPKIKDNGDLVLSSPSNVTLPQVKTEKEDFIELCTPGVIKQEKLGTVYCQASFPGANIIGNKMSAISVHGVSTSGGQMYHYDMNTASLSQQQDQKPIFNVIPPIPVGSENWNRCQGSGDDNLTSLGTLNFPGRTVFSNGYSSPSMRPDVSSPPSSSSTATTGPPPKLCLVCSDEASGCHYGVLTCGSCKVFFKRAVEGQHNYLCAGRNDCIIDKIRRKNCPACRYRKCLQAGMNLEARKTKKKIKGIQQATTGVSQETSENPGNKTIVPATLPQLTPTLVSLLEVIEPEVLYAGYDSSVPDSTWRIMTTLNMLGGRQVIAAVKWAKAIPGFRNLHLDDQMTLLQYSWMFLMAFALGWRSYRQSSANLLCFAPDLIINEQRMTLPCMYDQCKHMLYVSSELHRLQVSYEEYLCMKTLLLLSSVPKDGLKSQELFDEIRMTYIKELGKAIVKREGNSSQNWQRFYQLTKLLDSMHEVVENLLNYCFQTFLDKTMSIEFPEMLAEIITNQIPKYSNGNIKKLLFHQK

[3] = molecular target: Cytochrome P450 1A2 (Homo sapiens) (UniProt P05177); assay: p450-cyp1a2 (AID 410; calls by dose curve; further: potency means the concentration at half of the fitted maximal effect;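 on activity change, negative = inhibition: -100% = full effect of reference inhibitor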)
Sequence of Cytochrome P450 1A2 (Homo sapiens) (P05177 whole entry, looked up): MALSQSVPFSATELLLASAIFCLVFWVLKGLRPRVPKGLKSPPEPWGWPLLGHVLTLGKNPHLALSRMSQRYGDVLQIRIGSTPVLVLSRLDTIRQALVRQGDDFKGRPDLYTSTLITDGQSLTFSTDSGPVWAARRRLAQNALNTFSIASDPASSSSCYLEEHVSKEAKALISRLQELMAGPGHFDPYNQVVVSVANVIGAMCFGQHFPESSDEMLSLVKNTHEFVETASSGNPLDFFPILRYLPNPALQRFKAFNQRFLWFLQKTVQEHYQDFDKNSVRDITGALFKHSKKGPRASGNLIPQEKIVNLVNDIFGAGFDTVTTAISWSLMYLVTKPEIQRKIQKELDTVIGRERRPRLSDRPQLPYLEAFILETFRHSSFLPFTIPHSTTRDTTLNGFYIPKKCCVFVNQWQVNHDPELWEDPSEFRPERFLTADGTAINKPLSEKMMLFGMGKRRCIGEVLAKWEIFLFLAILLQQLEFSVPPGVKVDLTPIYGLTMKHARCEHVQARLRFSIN
Outline: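 Luminescent readout of luciferin formed from Luciferin-ME by human CYP1A2; data normalized against complete inhibition by 57 uM furafylline. Enzyme 20nM, substrate 100uM at Km, 100mM KPO4 buffer, 60 min reaction at room temperature.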

[4] = Stat Signaling Pathway (AID 446); settings: ME-180 SIE beta-lactamase reporter, IL-6 stimulated, 5 h; at 17.2 µM (top of the series) unless noted;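 further: ME-180 cervical cancer cells given 40 pM IL-6 alongside compound; SIE-controlled beta-lactamase reporter measured as 460/530 nm FRET emission ratio; on the % scale 0 is the no-effect control and ±100 the full control effect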
Outline: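 ME-180 cells carrying a SIE-driven beta-lactamase reporter are stimulated with 40 pM IL-6 for 5 h at 37C in the presence of compound. The 460/530 nm FRET substrate ratio is read after 2.5 h at RT. Data are normalised to 300 pM IL-6 and to 125 nM JAK inhibitor controls.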

[5] = molecular target: Glucocorticoid receptor (Homo sapiens) (UniProt P04150); assay: GR-EFC Redistribution (AID 451; calls by dose curve; further: potency means the concentration at half of the fitted maximal effect); settings: CHO-K1 GR-EFC translocation, beta-gal luminescence, 2 h
Outline: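 CHO-K1 cells expressing nuclear EA and GR-ED fragments of b-gal; compounds titrated up to 46 uM final, 2 h at 37 C. GR nuclear translocation read as complemented b-gal luminescence after 1 h RT detection.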

[6] = molecular target: 3',5'-cyclic-AMP phosphodiesterase 4B (Homo sapiens) (UniProt Q07343); assay: qHTS Assay for Inhibitors of PDE-IV (AID 607; active means well fitted activation curve with a large enough effect in the main read-out, with a control signal flat, not every such curve was filed as active; further: % of control where 0% means no effect)
Sequence of 3',5'-cyclic-AMP phosphodiesterase 4B (Homo sapiens) (Q07343 whole entry, looked up): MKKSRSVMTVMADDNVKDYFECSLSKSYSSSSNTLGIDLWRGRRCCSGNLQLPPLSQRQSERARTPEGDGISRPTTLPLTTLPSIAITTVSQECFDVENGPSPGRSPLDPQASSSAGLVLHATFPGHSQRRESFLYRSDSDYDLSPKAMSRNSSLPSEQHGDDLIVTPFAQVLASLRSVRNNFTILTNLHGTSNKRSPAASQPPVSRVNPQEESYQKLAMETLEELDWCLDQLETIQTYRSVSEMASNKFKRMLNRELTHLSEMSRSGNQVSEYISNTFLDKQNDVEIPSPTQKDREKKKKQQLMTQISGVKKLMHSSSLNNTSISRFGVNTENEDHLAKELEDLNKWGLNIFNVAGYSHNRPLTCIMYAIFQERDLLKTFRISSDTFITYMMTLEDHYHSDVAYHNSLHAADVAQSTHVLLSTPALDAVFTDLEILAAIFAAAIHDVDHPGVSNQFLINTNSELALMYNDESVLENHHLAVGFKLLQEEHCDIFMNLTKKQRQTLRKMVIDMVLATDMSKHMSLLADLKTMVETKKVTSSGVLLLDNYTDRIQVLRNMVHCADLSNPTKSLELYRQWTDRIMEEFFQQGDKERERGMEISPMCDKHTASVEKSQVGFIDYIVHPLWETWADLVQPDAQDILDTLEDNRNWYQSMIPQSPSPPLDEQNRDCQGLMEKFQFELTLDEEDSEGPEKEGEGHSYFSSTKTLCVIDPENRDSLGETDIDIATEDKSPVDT
Outline: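 HEK293 ACTOne cells with CNG channel (1000/well), endogenous PDE4; membrane potential dye, compounds up to 22.9 uM final. Fluorescence Ex 535/Em 590; RO 20-1724 (100 uM final) as reference.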

[7] = NFAT Signaling Pathway (AID 444); settings: Jurkat NFAT-bla M1, carbachol, beta-lactamase ratio, 5 h; at 17.2 µM (top of the series) unless noted;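 further: carbachol stimulus at about its EC50 of 1 µM final; on the % scale 0 is the no-effect control and ±100 the full control effect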
Outline: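 Jurkat cells with NFAT-driven β-lactamase reporter and co-expressed M1 receptor, stimulated with carbachol (final 1 uM, ~EC50), compound titration, 5 h at 37 °C. CCF4 loaded 1 h at RT; 460/530 nm ratio gave %activity and AC50.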

[8] = molecular target: Mitogen-activated protein kinase 10 (Mus musculus) (UniProt Q61831); assay: JNK3 AlphaScreen Assay (AID 530);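 further: kinase came from lysate of stimulated human HepG2 cells; signal reports phosphorylation of biotinylated GST-cJun 1-79 at Ser73 with 10 µM ATP; on the % scale 0 is the no-effect control and ±100 the full control effect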
Outline: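 Pre-activated (IL-1β/TNFα) JNK3 in HepG2 lysates phosphorylates biotin-GST-cJun(1-79), 10 uM ATP; anti-phospho-cJun(Ser73) AlphaScreen read at room temperature, pH 7.6 Tris buffer. Compounds pre-incubated 15 min as titrations.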

[9] = molecular target: Guanine nucleotide-binding protein G(i) subunit alpha-1 (Homo sapiens) (UniProt P63096); assay: qHTS Assay for Inhibitors of RGS12 GoLoco Motif Activity (Green Fluorophore) (AID 879; active means well fitted curve in the direction sought with a large enough effect; an effect the other way counts as inactive or inconclusive;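 further: 0% = labeled peptide with Gαi1 and full inhibition = labeled peptide alone without protein; negative values mean loss of peptide binding seen as reduced polarization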)
Sequence of Guanine nucleotide-binding protein G(i) subunit alpha-1 (Homo sapiens) (P63096 whole entry, looked up): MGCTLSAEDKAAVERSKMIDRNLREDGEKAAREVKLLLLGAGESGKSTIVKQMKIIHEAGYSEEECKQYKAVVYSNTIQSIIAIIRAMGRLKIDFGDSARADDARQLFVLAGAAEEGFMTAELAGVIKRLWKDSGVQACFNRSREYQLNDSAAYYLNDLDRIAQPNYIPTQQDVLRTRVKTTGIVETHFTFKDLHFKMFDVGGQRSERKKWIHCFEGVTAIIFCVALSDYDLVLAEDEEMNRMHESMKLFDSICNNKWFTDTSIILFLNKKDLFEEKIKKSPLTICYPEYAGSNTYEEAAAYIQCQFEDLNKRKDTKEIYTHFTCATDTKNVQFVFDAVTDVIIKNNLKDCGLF
Outline: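 Fluorescence polarization assay: 50 nM Gαi1 with 10 nM FITC-labeled RGS12 GoLoco peptide in 10 mM Tris pH 7.5, 150 mM NaCl, 0.1 mM GDP, 0.05% NP40, 10 min at room temperature with compound.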

[10] = molecular target: Cytochrome P450 3A4 (Homo sapiens) (UniProt P08684); assay: qHTS Assay for Activators of Cytochrome P450 3A4 (AID 885; active means well fitted curve in the direction sought with a large enough effect; an effect the other way counts as inactive or inconclusive; further: nearly all actives have a fitted effect of over 65% in size)
Sequence of Cytochrome P450 3A4 (Homo sapiens) (P08684 whole entry, looked up): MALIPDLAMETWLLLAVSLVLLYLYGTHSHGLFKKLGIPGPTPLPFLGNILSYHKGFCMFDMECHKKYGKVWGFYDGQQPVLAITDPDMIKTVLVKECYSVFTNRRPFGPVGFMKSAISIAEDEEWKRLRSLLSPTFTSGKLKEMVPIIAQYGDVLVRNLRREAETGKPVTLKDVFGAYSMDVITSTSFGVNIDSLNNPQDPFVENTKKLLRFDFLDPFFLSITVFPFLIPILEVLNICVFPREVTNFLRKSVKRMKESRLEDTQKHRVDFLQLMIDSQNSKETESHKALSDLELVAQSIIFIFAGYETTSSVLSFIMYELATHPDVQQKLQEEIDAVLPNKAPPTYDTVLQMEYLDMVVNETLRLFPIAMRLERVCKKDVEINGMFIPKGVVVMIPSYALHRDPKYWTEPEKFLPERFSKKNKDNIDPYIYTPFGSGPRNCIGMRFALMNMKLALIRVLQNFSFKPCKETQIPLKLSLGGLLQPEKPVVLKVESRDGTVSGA
Outline: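 Human CYP3A4 (20 nM) with Luciferin-PPXE at 25 uM (its KM) in 200 mM KPO4; 10 min compound preincubation, then NADPH regeneration and 60 min reaction at RT. Luciferin read by luminescence; normalized to 57 uM ketoconazole full inhibition.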

[11] = qHTS Assay for Identification of Small Molecule Agonists for Thrombopoietin (TPO) Signaling Pathway (AID 917; active means well fitted curve in the direction sought with a large enough effect; an effect the other way counts as inactive or inconclusive; further: on the % scale 0 is the no-effect control and ±100 the full control effect)
Outline: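 Murine Ba/F3 cells stably expressing human TPO receptor and a Glycoprotein IIb promoter–luciferase reporter were IL-3-starved overnight, then treated with compounds plus TPO (26 pM final, its EC50) for 24 hrs at 37 C; luminescence was read.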

[12] = molecular target: Muscarinic acetylcholine receptor M1 (Rattus norvegicus) (UniProt P08482); assay: qHTS Assay for Antagonists of Acetylcholine Muscarinic M1 Receptor: Measurement of IP-One Response (AID 944; active means well fitted curve in the direction sought with a large enough effect; an effect the other way counts as inactive or inconclusive; further: nearly all actives have a fitted effect of over 75% in size)
Sequence of Muscarinic acetylcholine receptor M1 (Rattus norvegicus) (P08482 whole entry, looked up): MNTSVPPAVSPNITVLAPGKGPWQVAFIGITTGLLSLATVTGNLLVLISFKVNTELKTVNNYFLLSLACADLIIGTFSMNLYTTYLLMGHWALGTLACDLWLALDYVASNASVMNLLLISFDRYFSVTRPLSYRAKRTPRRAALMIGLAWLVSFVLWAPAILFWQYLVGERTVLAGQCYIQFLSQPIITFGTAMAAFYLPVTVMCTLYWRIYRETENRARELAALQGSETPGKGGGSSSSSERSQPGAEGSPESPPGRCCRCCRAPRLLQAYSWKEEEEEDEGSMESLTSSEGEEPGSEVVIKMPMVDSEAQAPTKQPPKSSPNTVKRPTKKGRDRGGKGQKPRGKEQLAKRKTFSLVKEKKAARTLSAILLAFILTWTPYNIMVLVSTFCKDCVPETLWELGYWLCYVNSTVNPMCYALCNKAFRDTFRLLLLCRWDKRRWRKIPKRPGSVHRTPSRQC
Outline: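 M1-CHO (rat), 2000 cells/well, overnight recovery; cpd 10 min; carbachol EC80 (200 nM), 30 min, HEPES buffer + 50 mM LiCl pH 7.4; IP-One HTRF, Ex 337, Em 620/665 nm.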

[13] = molecular target: Pyruvate kinase (Leishmania mexicana) (UniProt Q27686); assay: qHTS Validation Assay for Inhibitors of Leishmania Mexicana Pyruvate Kinase (AID 945; active means well fitted curve in the direction sought with a large enough effect; an effect the other way counts as inactive or inconclusive;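 further: 0% = DMSO only neutral control wells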)
Sequence of Pyruvate kinase (Leishmania mexicana) (Q27686 2-499 E452W): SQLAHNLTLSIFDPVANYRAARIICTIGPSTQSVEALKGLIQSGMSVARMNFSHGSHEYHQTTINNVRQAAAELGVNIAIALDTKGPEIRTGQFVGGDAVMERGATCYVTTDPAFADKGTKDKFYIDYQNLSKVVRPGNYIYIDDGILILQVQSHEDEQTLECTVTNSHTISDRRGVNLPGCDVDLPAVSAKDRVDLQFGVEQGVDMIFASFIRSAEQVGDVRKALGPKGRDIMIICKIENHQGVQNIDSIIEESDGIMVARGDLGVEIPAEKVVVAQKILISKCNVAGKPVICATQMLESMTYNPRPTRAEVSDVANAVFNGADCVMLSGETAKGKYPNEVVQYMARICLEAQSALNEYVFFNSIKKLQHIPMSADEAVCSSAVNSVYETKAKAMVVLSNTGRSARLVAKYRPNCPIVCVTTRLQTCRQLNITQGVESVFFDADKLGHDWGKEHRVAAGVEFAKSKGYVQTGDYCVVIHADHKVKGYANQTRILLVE
Outline: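 Compounds are tested as eight-point concentration series. Reactions contain 0.2 nM LmPYK E451W, 0.5 mM PEP, 0.1 mM ADP, 7 mM MgCl2 and 50 mM KCl at pH 7.2, run 1 h at room temperature, then read by PKLight luminescence.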

[14] = molecular target: Pyruvate kinase PKM (Homo sapiens) (UniProt P14618); assay: qHTS Assay for Activators of Human Muscle Pyruvate Kinase (AID 954; active means well fitted curve in the direction sought with a large enough effect, not every such curve was filed as active;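 further: 0% = uninhibited enzyme and -100% = no enzyme or full thiadiazolimine inhibition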)
Sequence of Pyruvate kinase PKM (Homo sapiens) (P14618 whole entry, looked up): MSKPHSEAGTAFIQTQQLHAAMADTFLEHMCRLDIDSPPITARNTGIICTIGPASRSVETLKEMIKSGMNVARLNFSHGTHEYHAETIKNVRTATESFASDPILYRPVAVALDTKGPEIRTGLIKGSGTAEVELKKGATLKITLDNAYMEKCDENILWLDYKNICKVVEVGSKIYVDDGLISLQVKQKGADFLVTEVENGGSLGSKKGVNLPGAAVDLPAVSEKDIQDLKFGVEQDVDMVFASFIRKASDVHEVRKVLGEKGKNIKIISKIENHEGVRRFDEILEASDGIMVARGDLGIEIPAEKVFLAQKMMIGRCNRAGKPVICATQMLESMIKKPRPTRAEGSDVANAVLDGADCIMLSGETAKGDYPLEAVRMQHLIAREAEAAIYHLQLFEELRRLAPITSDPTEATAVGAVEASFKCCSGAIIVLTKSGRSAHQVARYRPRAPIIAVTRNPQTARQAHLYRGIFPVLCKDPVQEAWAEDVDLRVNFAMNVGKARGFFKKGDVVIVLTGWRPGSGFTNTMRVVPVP
Outline: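 Purified human PKM2 (0.1 nM) with 0.5 mM PEP (Km) and 0.1 mM ADP in 50 mM imidazole pH 7.2, KCl, MgCl2, 1 h at room temperature; ATP formed read by coupled luciferase luminescence. Normalized to no-enzyme/110 uM thiadiazolimine inhibition; 0.3 nM enzyme column for activation.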

[15] = molecular target: Alpha-galactosidase A (Homo sapiens) (UniProt P06280); assay: Counterscreen for Glucocerebrosidase Inhibitors: qHTS Assay for Human alpha-Galactosidase at pH 4.5 (AID 992; active means well fitted curve in the direction sought with a large enough effect; an effect the other way counts as inactive or inconclusive; further: 0% is about no effect)
Sequence of Alpha-galactosidase A (Homo sapiens) (P06280 whole entry, looked up): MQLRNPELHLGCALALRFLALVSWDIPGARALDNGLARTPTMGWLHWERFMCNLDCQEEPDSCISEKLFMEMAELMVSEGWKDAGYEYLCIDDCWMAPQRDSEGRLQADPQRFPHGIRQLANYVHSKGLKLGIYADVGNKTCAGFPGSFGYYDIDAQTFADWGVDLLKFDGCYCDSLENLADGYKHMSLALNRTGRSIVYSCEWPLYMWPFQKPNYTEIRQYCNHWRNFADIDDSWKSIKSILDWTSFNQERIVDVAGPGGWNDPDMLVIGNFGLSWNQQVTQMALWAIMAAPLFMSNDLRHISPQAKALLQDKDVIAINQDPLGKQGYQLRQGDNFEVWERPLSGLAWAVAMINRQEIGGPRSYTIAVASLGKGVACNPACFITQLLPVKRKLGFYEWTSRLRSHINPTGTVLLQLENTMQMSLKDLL
Outline: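 Human enzyme (2 nM) with 80 uM 4-methylumbelliferyl alpha-D-galactopyranoside in 50 mM citric acid, 0.005% Tween-20, pH 4.5, 20 min at room temperature. Compounds 0.7 nM–77 uM; fluorescence Ex 365/Em 440 after pH 10 stop; AC50 from Hill fits.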

[16] = molecular target: alpha-glucosidase (Oryza sativa, rice) (UniProt Q653V4); assay: Counterscreen for Glucocerebrosidase Inhibitors: qHTS Assay for Rice alpha-Glucosidase at pH 5.0 (AID 997; active means well fitted curve in the direction sought with a large enough effect; an effect the other way counts as inactive or inconclusive;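 further: 0% = full activity with enzyme and -100% = basal without enzyme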)
Outline: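 Rice alpha-glucosidase (4 nM final) with 400 uM 4-methylumbelliferyl-alpha-D-glucopyranoside in citrate buffer pH 5.0, 20 min at room temperature, stopped at pH 10; fluorescence 365/440 nm, compounds 0.7 nM–77 uM, AC50 from Hill fits.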

[17] = molecular target: Muscarinic acetylcholine receptor M1 (Rattus norvegicus) (UniProt P08482); assay: qHTS Assay for Antagonists of Acetylcholine Muscarinic M1 Receptor: Kinetic Measurement of Intracellular Calcium Response (AID 943; active means well fitted curve in the direction sought with a large enough effect; an effect the other way counts as inactive or inconclusive; further: potency means the concentration at half of the fitted maximal effect; nearly all actives have a fitted effect of over 75% in size)
Outline: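 Rat M1-CHO cells, 2000/well, overnight → Fluo-4 no-wash dye with probenecid, 1 h 37C → compound 10 min, room temp → basal read 6 s → carbachol EC80 (100 nM) → 4 min kinetic read; peak/basal.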

## Clc1ccc2nc(N3CCNCC3)nc(-c3ccccc3)c2c1
[1]
  activity change, negative = inhibition: 28.9%
[2]
  Potency: > 20.6 µM

## Cn1c(N2CCOCC2)nc2c1c(=O)n(Cc1ccc(Cl)c(Cl)c1)c(=O)n2C
[1]
  activity change, negative = inhibition: -18.7%
[2]
  Potency: > 20.6 µM

## O=C(NO)c1ccccc1O
[1]
  activity change, negative = inhibition: -4.21%
[2]
  Potency: > 20.6 µM

## CSc1nc2sc3c(c2c2nnnn12)CCCC3
[1]
  activity change, negative = inhibition: 19.7%
[2]
  Potency: > 20.6 µM

## CCCCc1c(C)c2ccc(OCC(C)=O)cc2oc1=O
[1]
  activity change, negative = inhibition: -16.2%
[2]
  Potency: > 20.6 µM

## Cc1ccc2[nH]c3c(N4CCCCCC4)ncnc3c2c1
[1]
  activity change, negative = inhibition: -20.6%
[2]
  Potency: > 20.6 µM

## CC1(C)Cc2nc(NCCCO)c(C#N)cc2CO1
[1]
  activity change, negative = inhibition: -6.96%
[2]
  Potency: > 20.6 µM

## CC(C)C[C@H]1C(=O)N2CCC[C@H]2[C@]2(O)O[C@](NC(=O)[C@@H]3C=C4c5cccc6[nH]c(Br)c(c56)CC4N(C)C3)(C(C)C)C(=O)N12 (some centres undefined)
[1]
  activity change, negative = inhibition: -20.7%
[2]
  Potency: > 20.6 µM

## COc1cccc(-c2nc(NCC3CCCO3)c3ccccc3n2)c1O (centres undefined)
[1]
  activity change, negative = inhibition: -22.6%
[2]
  Potency: > 20.6 µM

## Cc1ccnc(N2CCN(c3cc(C)c(C#N)c4nc5ccccc5n34)CC2)c1
[1]
  activity change, negative = inhibition: 22.1%
[2]
  Potency: > 20.6 µM

## N#CC1=C(SCC(=O)c2ccc(Br)cc2)NC2=C(C(=O)CCC2)C1c1ccco1 (centres undefined)
[1]
  activity change, negative = inhibition: -81.5% (active)
[2]
  Potency: > 20.6 µM

## Cc1c([C@H]2[C@@H](CC#N)C2(C)C)c2ccccc2n1C
[1]
  activity change, negative = inhibition: -11.6%
[2]
  Potency: > 20.6 µM

## N#Cc1c(N)n(CCOC(=O)c2ccc(Cl)cc2)c2nc3ccccc3nc12
[1]
  activity change, negative = inhibition: 19.1%
[2]
  Potency: > 20.6 µM

## CCCCNC1=C(Br)C(=O)CC(C)(C)C1
[1]
  activity change, negative = inhibition: 4.07%
[2]
  Potency: > 20.6 µM

## C=CCSc1nnc2n(CCc3ccccc3)c(=O)c3c4c(sc3n12)COC(C)(C)C4
[1]
  activity change, negative = inhibition: -23.5%
[2]
  Potency: > 20.6 µM

## COCc1cc(=O)[nH]c(Nc2nc3ccc(C)cc3o2)n1
[1]
  activity change, negative = inhibition: -0.718%
[2]
  Potency: > 20.6 µM

## O=c1[nH]c(CN2CCCCC2)nc2c1C1(CCCC1)Cc1ccccc1-2
[1]
  activity change, negative = inhibition: 14.5%
[2]
  Potency: > 20.6 µM

## Clc1ccc(-c2nnc3sc(Cc4cccs4)nn23)cc1
[1]
  activity change, negative = inhibition: 2.06%
[2]
  Potency: > 20.6 µM

## CCOC(=O)C1=C(CSc2nc3c(cc2C#N)CN(C)CC3)OC(N)=C(C#N)C1c1ccccc1 (centres undefined)
[1]
  activity change, negative = inhibition: -2.2%
[2]
  Potency: > 20.6 µM

## Clc1ccccc1CSc1nnc(-c2ccco2)c(-c2ccco2)n1
[1]
  activity change, negative = inhibition: 10.8%
[2]
  Potency: > 20.6 µM

## C=C(C)CSc1nnc2n(C)c(=O)c3c4c(sc3n12)CCC4
[1]
  activity change, negative = inhibition: -2.43%
[2]
  Potency: > 20.6 µM

## CN1CCN(C(=O)CSc2nc(-c3cccs3)ccc2C#N)CC1
[1]
  activity change, negative = inhibition: -11%
[2]
  Potency: > 20.6 µM

## Oc1oc(-c2ccco2)nc1C=Nc1cccc(Cl)c1
[1]
  activity change, negative = inhibition: -27%
[2]
  Potency: > 20.6 µM

## CC(C)N1CC=C2C(C#N)=C(N)C(C#N)(C#N)C(c3ccccc3)C2C1 (centres undefined)
[1]
  activity change, negative = inhibition: 26.3%
[2]
  Potency: > 20.6 µM

## COc1cccc2c1C(=O)c1c(O)c3c(c(O)c1C2=O)C[C@](O)(C(=O)CO)C[C@H]3O[C@@H]1C[C@H](N)[C@H](O)[C@H](C)O1
[3]
  Potency: inactive
[4]
  activity, negative = inhibition: 92.4% [activator] (active)
[2]
  Potency: > 20.6 µM
[5]
  Potency: > 20.6 µM
[6]
  Potency: inactive

## CCCCC#Cc1nc(N)c2ncn([C@@H]3O[C@@H](C(=O)NCC)[C@H](O)[C@@H]3O)c2n1
[3]
  Potency: inactive
[7]
  activity change, negative = inhibition: 15.6% [at 38 µM]
[2]
  Potency: > 46 µM
[5]
  Potency: > 46 µM
[8]
  Potency: inactive
[6]
  Potency: inactive
[9]
  outcome: inactive
[10]
  Potency: inactive
[11]
  Potency: inactive
[12]
  Potency: inactive
[13]
  Potency: inactive
[14]
  outcome: inactive
[15]
  outcome: inactive
[16]
  outcome: inactive

## CNCC[C@H](Oc1ccccc1C)c1ccccc1
[3]
  Potency: 15.8 µM (active)
[4]
  activity, negative = inhibition: -13.9% [at 38 µM]
[2]
  Potency: > 46 µM
[5]
  Potency: > 46 µM
[8]
  Potency: inactive
[9]
  outcome: inactive
[17]
  Potency: 11.2 µM (active)
[13]
  Potency: inactive
[14]
  outcome: inactive
[15]
  outcome: inactive

## CC(C)(C)C1CCC2(CC1)C(C#N)=C(SCC(=O)Nc1ccccc1)NC(=O)C2C#N (centres undefined)
[1]
  activity change, negative = inhibition: -1.12%
[2]
  Potency: > 20.6 µM
